Assay results: PubChem BioAssay (Tox21)
Records with an inconclusive call do not appear. A structure can be active in one record and inactive in another. Active and inactive are the calls of the source. Unless noted, the call rests on the fitted dose curve; in most records, active means well fitted curve in the direction sought with a large enough effect in the repeat runs; inconclusive means weak or mixed curves; inactive means no such curve, though single readings can be large; an effect the other way counts as inactive or inconclusive.

What was measured:
[1] = qHTS assay to identify small molecule antagonists of the estrogen receptor alpha (ER-alpha) signaling pathway using the BG1 cell line in the presence of 0.1 nM 17-beta-estradiol - cell viability counter screen (AID 1259241); further: nearly all actives have a fitted effect of over 40% in size
Outline: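 Viability in VM7Luc4E2 cells after 22 hr compound exposure under 0.1 nM 17beta-estradiol stimulation, by CellTiter-Fluor.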

[2] = qHTS assay to identify small molecule antagonists of the androgen receptor (AR) signaling pathway using the MDA cell line in the presence of 0.5 nM R1881 - cell viability counter screen (AID 1259242); further: nearly all actives have a fitted effect of over 45% in size
Outline: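 Human breast carcinoma MDA-kb2 cells, cultured without CO2, receive compounds alongside 0.5 nM (final) R1881 agonist. After 16 hr at 37C, viability is taken as live-cell protease signal.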

[3] = molecular target: Estrogen receptor (Homo sapiens) (UniProt P03372); experiment: qHTS assay to identify small molecule antagonists of the estrogen receptor alpha (ER-alpha) signaling pathway using the BG1 cell line in the presence of 0.1 nM 17-beta-estradiol (AID 1259244); further: nearly all actives have a fitted effect of over 50% in size
Outline: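 Seeding of stripped-serum-adapted VM7Luc4E2 cells, 24 h attachment, compound transfer, then 0.1 nM final 17beta-estradiol; after 22 h incubation, ONE-Glo reagent and luminescence reading.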

[4] = qHTS assay to identify small molecule phospholipidosis (PLD) inducers (AID 1259344; active means well fitted curve in the direction sought with a large enough effect; an effect the other way counts as inactive or inconclusive)
Outline: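 Phospholipid accumulation was scored by imaging: fixed, Hoechst-counterstained HepG2 cells stained with LipidTOX Red after 24 h compound exposure at 37 C. Read-outs were pit count and pit intensity per well or per cell, with amiodarone and DMSO controls.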

[5] = qHTS assay to identify small molecule HDAC inhibitors - cell viability counter screen (AID 1259365); further: series mostly up to about 92 µM; nearly all actives have a fitted effect of over 50% in size
Outline: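 Cytotoxicity was gauged in wild-type HCT-116 cells after a brief 2hr treatment with DMSO-dissolved compounds at 37C and 5% CO2, using CellTiter-Glo luminescence developed for 30min at room temperature.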

[6] = qHTS assay to identify small molecule agonists of the sonic hedgehog signaling (Shh) pathway - cell viability counter screen (AID 1259366); further: nearly all actives have a fitted effect of over 50% in size
Outline: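 Stable Gli1-Luc NIH/3T3 clone, 2,000 cells/well. Compound exposure 24hr at 37C. Read-out: CellTiter-Fluor fluorescence.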

[7] = qHTS assay to identify small molecule antagonists of the sonic hedgehog signaling (Shh) pathway - cell viability counter screen (AID 1259367); further: nearly all actives have a fitted effect of over 55% in size; further: potency means the concentration at half of the fitted maximal effect
Outline: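 Viability was read by CellTiter-Fluor fluorescence in the same wells, reagent added 23 hr into compound treatment and incubated 1 hr at 37C. The 3T3 Gli1-Luc reporter cells (2,000/well) received conditioned medium after compound and ran 24 hr.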

[8] = qHTS assay to identify small molecule agonists of the sonic hedgehog signaling (Shh) pathway (AID 1259368; calls by dose curve;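 further: NIH/3T3-derived 3T3Gli1-Luc cells carrying a stable Gli1-driven firefly luciferase reporter; series mostly up to about 92 µM; nearly all actives have a fitted effect of over 15% in size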)
Outline: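 Stable NIH/3T3 Gli1-Luc reporter clone; 24 hr cpd exposure after a 4 hr settling period; luminescence endpoint.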

[9] = qHTS assay to identify small molecule HDAC inhibitors (AID 1259364); further: potency means the concentration at half of the fitted maximal effect;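 further: wild-type HCT-116 cells with endogenous class I/II HDAC activity; nearly all actives have a fitted effect of over 45% in size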; on activity change, negative = inhibition: top concentration of the series differs between compounds
Outline: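 After a 2 hr compound incubation (37C, 5% CO2), HCT-116 cells seeded at 1,500/well the day before received HDAC-Glo reagent; signal read as luminescence after 30 min at room temperature.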
On the % scale 0 is the no-effect control and ±100 the full control effect.

Sequence of Estrogen receptor (Homo sapiens) (P03372 whole entry, looked up): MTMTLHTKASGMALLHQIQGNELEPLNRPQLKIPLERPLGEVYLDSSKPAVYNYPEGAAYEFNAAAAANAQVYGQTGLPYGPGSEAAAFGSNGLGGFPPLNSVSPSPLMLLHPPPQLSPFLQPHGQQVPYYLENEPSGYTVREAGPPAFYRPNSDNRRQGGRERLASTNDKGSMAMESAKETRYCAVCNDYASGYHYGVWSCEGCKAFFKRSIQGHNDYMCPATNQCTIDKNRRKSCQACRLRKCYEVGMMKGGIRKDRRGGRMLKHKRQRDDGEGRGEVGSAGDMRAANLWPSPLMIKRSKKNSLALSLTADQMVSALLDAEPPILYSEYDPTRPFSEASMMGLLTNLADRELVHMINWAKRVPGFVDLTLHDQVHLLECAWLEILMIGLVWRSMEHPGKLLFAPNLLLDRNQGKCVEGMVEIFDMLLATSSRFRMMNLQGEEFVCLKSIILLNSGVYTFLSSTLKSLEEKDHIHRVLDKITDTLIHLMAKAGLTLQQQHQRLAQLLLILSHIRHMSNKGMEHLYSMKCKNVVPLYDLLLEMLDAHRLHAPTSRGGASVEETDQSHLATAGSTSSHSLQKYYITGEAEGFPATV

CC1(C)CO[C@@H](CC(=O)O)CN1
inactive: outcome [1] | Potency [2] | outcome [3] | Potency [4] | outcome [5] | Potency [6] | Potency [7] | outcome [8]

CCO/C([O-])=N/c1c[n+](N2CCOCC2)no1
inactive: outcome [1] | Potency [2] | outcome [3] | Potency [4] | Potency [9] | outcome [5] | Potency [7] | outcome [8]

N[C@@H](C(=O)N[C@@H]1C(=O)N2C(C(=O)O)=C(Cl)CS[C@H]12)c1ccccc1
inactive: activity change, negative = cytotoxicity [1] 0.43% [at 8.39 µM] | viability change, negative = cytotoxic [2] 4.33% [at 8.39 µM] | activity change, negative = inhibition [3] 7.81% [at 8.39 µM] | Potency [4] | activity change, negative = inhibition [9] 5.64% [at 8.39 µM] | activity change, negative = cytotoxicity [5] -0.59% [at 8.39 µM] | viability change, negative = cytotoxic [6] 1.34% [at 8.39 µM] | viability change, negative = cytotoxic [7] 3.69% [at 8.39 µM] | activity change [8] -0.56% [at 8.39 µM]

Cc1cccn2c(=O)c(-c3nnn[nH]3)cnc12
inactive: activity change, negative = cytotoxicity [1] 2.88% [at 19 µM] | viability change, negative = cytotoxic [2] 3.32% [at 19 µM] | activity change, negative = inhibition [3] 3.45% [at 19 µM] | Potency [4] | activity change, negative = inhibition [9] -1.21% [at 19 µM] | activity change, negative = cytotoxicity [5] -4.27% [at 19 µM] | viability change, negative = cytotoxic [6] 4.51% [at 19 µM] | Potency [7] | activity change [8] 0.228% [at 18.9 µM]

CC(C)c1cc2c(cc1S(=O)(=O)O)[C@@]1(C)CCC[C@@](C)(C(=O)O)[C@@H]1CC2
inactive: outcome [1] | Potency [2] | outcome [3] | Potency [4] | Potency [9] | outcome [5] | Potency [6] | Potency [7] | outcome [8]

c1ccc([C@H]2CN3CCSC3=N2)cc1
inactive: outcome [1] | Potency [2] | outcome [3] | Potency [4] | Potency [9] | outcome [5] | Potency [6] | Potency [7] | outcome [8]

O=C(O)Cc1ccc(CCNS(=O)(=O)c2ccc(Cl)cc2)cc1
inactive: outcome [1] | Potency [2] | outcome [3] | Potency [4] | Potency [9] | outcome [5] | Potency [6] | Potency [7] | outcome [8]

Cc1ccc(=O)n(-c2ccccc2)c1
inactive: outcome [1] | Potency [2] | outcome [3] | Potency [4] | Potency [9] | outcome [5] | Potency [6] | Potency [7] | outcome [8]

Cc1cc2c(cc1S(N)(=O)=O)S(=O)(=O)CCC2
inactive: outcome [1] | Potency [2] | outcome [3] | Potency [4] | Potency [9] | outcome [5] | Potency [7] | outcome [8]

COC(=O)C1=C(C)NC(C)=C(C(=O)OC)C1c1ccccc1[N+](=O)[O-]
30.7 µM (active) and inactive: Potency [7]
inactive: outcome [1] | Potency [2] | outcome [3] | Potency [4] | Potency [9] | outcome [5] | outcome [8]

N=c1nc(N2CCCCC2)cc(N)n1O
inactive: outcome [1] | Potency [2] | outcome [3] | Potency [4] | Potency [9] | outcome [5] | Potency [6] | Potency [7] | outcome [8]

O=c1cc(CO)occ1O
inactive: outcome [1] | Potency [2] | outcome [3] | Potency [4] | outcome [5] | Potency [6] | Potency [7] | outcome [8]

Cc1cccc(C)c1NC(=O)C(C)N (centres undefined)
inactive: outcome [1] | Potency [2] | outcome [3] | Potency [4] | Potency [9] | outcome [5] | Potency [7] | outcome [8]

Cc1c(NC(C)C)c(=O)n(-c2ccccc2)n1C
inactive: outcome [1] | Potency [2] | outcome [3] | Potency [4] | Potency [9] | outcome [5] | Potency [7] | outcome [8]

Cc1nc2c([nH]1)c(=O)n(C)c(=O)n2Cc1ccco1
inactive: outcome [1] | Potency [2] | outcome [3] | Potency [4] | Potency [9] | outcome [5] | Potency [6] | Potency [7] | outcome [8]

NC(CSCC(=O)O)C(=O)O (centres undefined)
inactive: outcome [1] | Potency [2] | outcome [3] | Potency [4] | Potency [9] | outcome [5] | Potency [7] | outcome [8]

O=C(O)c1ccccc1OP(=O)(O)O
inactive: outcome [1] | Potency [2] | outcome [3] | Potency [4] | Potency [9] | outcome [5] | Potency [6] | Potency [7] | outcome [8]

CN(C)CCCSc1ccccc1NC(=O)/C=C/c1ccccc1
inactive: outcome [1] | Potency [2] | outcome [3] | Potency [4] | outcome [5] | Potency [6] | Potency [7] | outcome [8]
active: Potency [9] 8.41 µM

CCOC(=O)Nc1ccc(NCc2ccc(F)cc2)nc1N
inactive: outcome [1] | Potency [2] | outcome [3] | Potency [4] | Potency [9] | outcome [5] | Potency [7] | outcome [8]

CCN(CC)CCOCCOC(=O)C1(c2ccccc2)CCCC1
inactive: outcome [1] | Potency [2] | outcome [3] | Potency [4] | outcome [5] | outcome [8]

CCC(C)C1CCCCC1=O (centres undefined)
inactive: outcome [1] | Potency [2] | outcome [3] | Potency [9] | outcome [5] | Potency [6] | Potency [7] | outcome [8]

CC(=O)c1ccccc1O
inactive: outcome [1] | Potency [2] | outcome [3] | Potency [9] | outcome [5] | Potency [6] | Potency [7] | outcome [8]

CC1=CC(C)C(C=O)CC1 (centres undefined)
inactive: outcome [1] | Potency [2] | outcome [3] | Potency [9] | outcome [5] | Potency [6] | Potency [7] | outcome [8]

CCOC(=O)C(=O)OCC
inactive: outcome [1] | Potency [2] | outcome [3] | Potency [9] | outcome [5] | Potency [6] | Potency [7] | outcome [8]

OCCOc1ccc(OCCO)cc1
inactive: outcome [1] | Potency [2] | outcome [3] | Potency [9] | outcome [5] | Potency [6] | Potency [7] | outcome [8]

CCCCCOC(=O)CCCCC
inactive: outcome [1] | Potency [2] | outcome [3] | Potency [9] | outcome [5] | Potency [6] | Potency [7] | outcome [8]

c1cnc(N2CCN(Cc3ccc4c(c3)OCO4)CC2)nc1
inactive: outcome [1] | Potency [2] | outcome [3] | Potency [4] | outcome [5] | Potency [6] | Potency [7] | outcome [8]
